# Data from the supplement of paper PMC6555819.
# What was measured:
# Experiment in all cases: PBM binding z-score (relative to random genomic background probes); higher = stronger binding; sequences stand for … in GC…GCGATTGACAGCGTAGAATGAAGG
# [1] = tested on: FXR:RXRa (NR concentration 270 nM, RXRa partner concentration 90 nM)
# How it was run: (§1)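 For binding z-scores, the reference was random background probes on custom Agilent 4×180K protein-binding microarrays. These arrays were incubated 1 h with ligand-free nuclear receptor dimers in PBS pH 7.4, 2% milk, 0.02% Triton X-100, 1 mM DTT, 0.2 mg/mL BSA and 0.4 mg/ml salmon testes DNA. Fluorescence was scanned after antibody detection of each partner (one per run) and regression-normalized.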
# [2] = tested on: LXRa:RXRa (NR concentration 270 nM, RXRa partner concentration 90 nM)
# How it was run: as §1
# [3] = tested on: LXRa homodimer (NR concentration 270 nM)
# How it was run: as §1
# [4] = tested on: LXRb:RXRa (NR concentration 270 nM, RXRa partner concentration 90 nM)
# How it was run: as §1
# [5] = tested on: LXRb homodimer (NR concentration 270 nM)
# How it was run: as §1
# [6] = tested on: PPARa:RXRa (NR concentration 270 nM, RXRa partner concentration 90 nM)
# How it was run: as §1
# [7] = tested on: PPARg:RXRa (NR concentration 180 nM, RXRa partner concentration 90 nM)
# How it was run: as §1
# [8] = tested on: PPARg:RXRa 270nM:90nM, anti-RXR (NR concentration 270 nM, RXRa partner concentration 90 nM)
# How it was run: as §1
# [9] = tested on: PPARg:RXRa 30nM:10nM, anti-RXR (NR concentration 30 nM, RXRa partner concentration 10 nM)
# How it was run: as §1
# [10] = tested on: PPARg:RXRa 90nM:30nM, anti-RXR (NR concentration 90 nM, RXRa partner concentration 30 nM)
# How it was run: as §1
# [11] = tested on: PPARg:RXRa DBDmut IVT, anti-RXR (DBD mutation: RXRa K156A/R161A, NR concentration 270 nM, RXRa partner concentration 90 nM)
# How it was run: as §1
# [12] = tested on: PPARg:RXRa IVT, anti-PPARg (NR concentration 270 nM, RXRa partner concentration 90 nM)
# How it was run: as §1
# [13] = tested on: PPARg DBDmut:RXRa IVT, anti-PPARg (DBD mutation: PPARg1 K132A/R137A, NR concentration 270 nM, RXRa partner concentration 90 nM)
# How it was run: as §1
# [14] = tested on: PPARg DBDmut IVT, anti-PPARg (DBD mutation: PPARg1 K132A/R137A, NR concentration 270 nM)
# How it was run: as §1
# [15] = tested on: PPARg homodimer (NR concentration 180 nM)
# How it was run: as §1
# [16] = tested on: PXR:RXRa (NR concentration 270 nM, RXRa partner concentration 90 nM)
# How it was run: as §1
# [17] = tested on: PXR homodimer (NR concentration 270 nM)
# How it was run: as §1
# [18] = tested on: RARa:RXR (NR concentration 270 nM, RXRa partner concentration 90 nM)
# How it was run: as §1
# [19] = tested on: RARa homodimer (NR concentration 270 nM)
# How it was run: as §1
# [20] = tested on: RARb:RXRa (NR concentration 270 nM, RXRa partner concentration 90 nM)
# How it was run: as §1
Sequence,PBM binding z-score [1],PBM binding z-score [2],PBM binding z-score [3],PBM binding z-score [4],PBM binding z-score [5],PBM binding z-score [6],PBM binding z-score [7],PBM binding z-score [8],PBM binding z-score [9],PBM binding z-score [10],PBM binding z-score [11],PBM binding z-score [12],PBM binding z-score [13],PBM binding z-score [14],PBM binding z-score [15],PBM binding z-score [16],PBM binding z-score [17],PBM binding z-score [18],PBM binding z-score [19],PBM binding z-score [20]
ACTTACTGGTCAACGAGGTTATAGCACGCGTATA,1.24,1.44,0.897,1.62,0.859,1.88,1.04,1.16,1.29,1.29,1.29,1.65,1.75,1.91,1.38,1.89,0.901,2.03,1.23,2.09
CCTTACGGGTCACTCCAGGTTATAGCTTCGGAGT,5.46,7.43,1.7,4.64,0.284,4.05,3.22,3.66,1,2.17,3.23,3.56,0.585,0.163,2.23,4.98,0.446,3.52,1.34,3.72
GCGACTGGGTCAAAGCAGGTTACCATAAGGTTGG,3.12,3.67,-0.265,2.21,-0.807,4.27,4.75,4.75,2.08,3.49,5.8,6.15,0.18,0.407,1.75,3.55,-0.492,3.29,-0.492,3.19
TCTGCTAGGTCAACGATGGTCAGCTGATCTGCTA,3.18,2.66,-0.222,1.72,0.146,3.35,2.72,3.15,1.81,2.66,3.61,4.29,-0.0935,1.17,0.984,1.58,-0.669,2.3,-0.39,4.03
CCGCCTGGGGCATAAGGTTACCATAAGCCAGCCC,0.396,2.13,-0.0987,0.843,-1.3,1.3,0.507,0.996,-0.661,0.461,-0.446,-0.147,-2.09,-2.48,0.35,0.37,-0.511,1.52,-0.89,1.68
CTCAAAAGGTCGGTTGAGGTGAGTATACGGATAA,2.63,1.8,-0.331,1.63,0.0339,2.98,0.821,1.29,0.383,0.881,-0.129,1.12,0.328,0.889,0.591,3.26,0.191,2.82,-0.384,3.4
ATCTCTGGGTAACCAAGTTCAGTGAATGCCGAAC,0.227,0.778,0.498,0.621,0.534,1.09,0.329,0.858,-0.0191,0.333,3.23,2.59,0.324,1.24,0.00227,2.4,1.35,0.719,-0.0126,1.24
ATATGTAGGTTACATCCGGGGCATTCAGGCTATG,0.427,2.23,0.412,1.16,1.07,3.19,5.17,4.28,1.77,3.18,7.46,7.35,2.05,1.15,0.96,1.14,0.659,0.992,0.476,1.26
CCTTACGGGTCACTGACAGGTTATAGCTTTTGGA,4.62,4.13,0.331,3.35,-0.0774,4.88,3.89,4.21,1.73,3.06,3.62,3.94,-0.188,-0.142,1.82,3.38,-0.201,4.13,0.634,3.74
TCTAGCAGGCCAGAGGGTCACTCATGAGGTACGG,0.745,0.822,-0.462,0.852,-1.1,2.2,1.64,2.87,2.19,2.63,0.668,1.02,-0.735,-1.14,0.486,1.64,-0.579,2.5,-0.79,2.24
TCATGTAGATCAAGCAGGTTAAGAAAGCCTGAGT,0.865,0.684,-0.0467,0.774,-0.523,0.929,-0.116,1.74,3.28,2.36,2.01,0.466,0.49,0.274,0.552,0.746,0.293,0.72,-0.363,-0.0113
CCTGACGGGTCACTGACAGGTTATAGCATTTGGA,4.19,3.46,0.214,2.64,-0.319,4.19,2.56,2.71,0.481,1.8,1.12,1.82,0.147,-0.292,3.03,3.08,-0.179,4.01,0.536,3.69
GGAACGAGGGCAAGTTGGTAGCAGAGTTTGATGG,0.88,0.565,-0.29,0.202,-0.428,1.58,0.752,0.875,-0.334,0.0314,3.6,2.34,-0.479,-0.423,0.722,0.696,0.853,0.662,-0.182,2.79
